HCV inh – HCV inhibition; Huh7.5.1 HCVcc-Cre infection, luciferase reporter, 44 h; Potency, µM (doses to about 41.8 µM), without a hit: at the top dose activity change, negative = inhibition, actives largely listed as inhibitors; actives 3.4% (n = 340,000); AID 651820
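After 44 h co-culture of compound, cells and HCVcc-Cre (~0.5 moi), substrate is added for 15 min at room temperature and luciferase measured over 15 sec. Cells were seeded at 1,000/well and pre-cultured 4 h.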
Marburg entry inh – blocks Marburg virus binding to or entry into cells; Marburg virus pseudotyped entry inhibition, cell reporter; Potency, µM (titrated, usually from 37.8 µM), for the others: at the top dose activity change, negative = inhibition, most hits filed as inhibitors; actives 1.8% (n = 300,000); AID 540276; calls by dose curve; tested in HEK293 cells
RE007 growth inh – less growth of the S. pombe RE007 Vpr strain. AID 651644. actives 0.21% (n = 360,000). Potency, µM (titrated, usually from 92.2 µM), for inactives: top-dose activity change, negative = less growth, usual class: inhibitors. S. pombe RE007 Vpr strain, BacTiter-Glo ATP luminescence, 24 h; active = well fitted falling curve with a large enough effect; inconclusive = small, poorly fitted or top-dose-only effect; inactive = no such curve, though single readings can be large or run the other way; note: nearly all actives have a fitted effect of over 50% in size
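Fission yeast strain RE007, carrying one chromosomally integrated HIV-1 vpr copy, was seeded at OD 0.01 in PMG+AL medium with 23 nL pinned compound. After 24 h at 30 °C and 99% humidity, viability was read by BacTiter-Glo luminescence.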
FMDV inh – foot and mouth disease virus antiviral activity; FMDV antiviral cell-based qHTS; Potency, µM (titrated, usually from 57.9 µM), without a hit: at the top dose activity change, negative = inhibition, most hits filed as inhibitors; actives 1.2% (n = 410,000); calls by dose curve; tested in HEK293T cells; note: read-out not given here; nearly all actives have a fitted effect of over 45% in size
LASV entry inh – inhibitors of Lassa virus binding or cell entry. Potency, µM (highest dose often 37.9 µM), for the others: at the top dose activity change, negative = inhibition, actives largely listed as inhibitors. actives 1.2% (n = 300,000). Lassa virus pseudotype entry inhibition, cell reporter; calls by dose curve; tested in HEK293 cells; note: nearly all actives have a fitted effect of over 50% in size
Sm TGR inh – inhibitors of Schistosoma mansoni thioredoxin glutathione reductase | Q962Y6 | purified TGR, DTNB reduction, TNB absorbance 405 nm | Potency, µM (titrated, usually from 114 µM), for inactives: at the highest dose activity change, negative = inhibition, most hits filed as inhibitors | actives 3% (n = 360,000) | AID 485364; note: nearly all actives have a fitted effect of over 60% in size
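TGR 20 nM + NADPH 100 uM (dispensed conc.), cpd preinc 15 min RT; start with NADPH (500 uM addition) then DTNB (15 mM addition). Kinetic TNB absorbance, 405 nm filter. Four-parameter Hill fit across titration.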
An asterisk follows results filed as active; u = inconclusive; x = no result given; [ ] = remark or other dose. A selection: hits, their analogues and other compounds. The true share with any hit is near 7.2%. Unless noted, calls come from the whole dose curve; as a rule, active = well fitted curve in the direction sought with a large enough effect; inconclusive = small, poorly fitted or top-dose-only effect, or another doubt; inactive = no such curve, though single readings can be large; an effect the other way counts as inactive or inconclusive. % is set by controls: 0 for no effect and ±100 for the full control effect; potency is the fitted concentration of half-maximal effect.

SMILES | HCV inh | Marburg entry inh | RE007 growth inh | FMDV inh | LASV entry inh | Sm TGR inh
CN1CCN(C2=C(NS(=O)(=O)c3cccs3)C(=O)c3ccccc3C2=O)CC1 | 11µM* | u | -2% | -12% | u | -33%
COc1ccc(-n2nc(C#N)c(Cl)cc2=O)cc1 | u | 3.2µM* | u | 22µM* | u | 2.5µM*
Cc1ccc(OCC(=O)Nc2ccc(C)c(S(=O)(=O)N3CCCCC3)c2)c([N+](=O)[O-])n1 | u | 1.1µM* | -3% | u | u | 15%
CC(=O)Nc1ccc(Nc2nc(C)c([N+](=O)[O-])c(Nc3ccccc3)n2)cc1 | u | u | -8% | u | u | -6%
O=C(/C=C/c1ccc(F)cc1)Nc1nc2n(n1)C(c1ccc(Cl)cc1)C=C(c1ccccc1)N2 (centres undefined) | x | u | x | -12% | 0%[46.1 µM] | -4%
Nc1nc2n(n1)[C@@H](c1cccs1)C[C@H](c1ccc(F)cc1)N2 | x | -1% | x | x | x | x
Cc1ccc(OCC(=O)Nc2ccccc2C(=O)OCc2cc(=O)n3ccsc3n2)cc1 | x | x | x | 16% | 26%[46.1 µM] | 5%
COc1cc(Nc2ncc3c(C)nc(-c4cccc(C(F)(F)F)c4)n3n2)cc(OC)c1OC | x | x | x | x | 10µM* | x
CCCCCC(=O)N/N=C(\C)c1ccc(NC(=O)c2ccco2)cc1 | -16% | -7% | -11% | 17% | 3.5µM* | 11%
COC(=O)c1c(NC(=O)C(C)(C)C)sc2c1C(C(=O)OC)CC2 (centres undefined) | u | -5%[46.1 µM] | 4% | -23% | 4% | 32µM*
Cc1nn(Cc2c(F)c(F)c(F)c(F)c2F)c(C)c1NC(=O)c1ccc(COc2ccc(Cl)cc2Cl)o1 | 7.1µM* | u | 13% | -10% | u | -3%
O=C1NC(=O)C(Cc2ccccc2F)(C2CCN(Cc3cccn3-c3cccnc3)CC2)N1 (centres undefined) | x | x | x | -9% | x | x
O=C(C[n+]1ccccc1)N/N=C/c1ccc(C(=O)O)cc1 | 19% | x | 1% | -20% | x | -7%
Clc1ccc(/C=C/c2nc3ccccc3[nH]2)c(Cl)c1 | u | u | 25µM* | -85% | 10µM* | 2%
Clc1ccc(Cn2ccc(-c3ccc4c(c3)OCO4)n2)cc1Cl | 25µM* | -6% | 4% | 2% | u | 0%
CC1CCC2(CC1)NC(=O)N(CC(=O)Nc1sc3c(c1C(N)=O)CCC3)C2=O (centres undefined) | 12% | x | -3% | -3% | x | 40µM*
O=Cc1cn(Cc2ccc([N+](=O)[O-])cc2)c2ccccc12 | 9% | u | 18% | u | 10µM* | -11%
Cc1[nH]n(-c2ccccc2)c(=O)c1/C=N/NC(=O)c1cccc([N+](=O)[O-])c1 | 2% | u | 8% | 0% | u | 12%
COC1CC(C)C(OC)c2cc(O)cc(c2O)NC(=O)C(C)=CC=CC(C)C(OC(N)=O)C(C)=CC(C)C1OC (centres undefined) | u | 3.5µM* | 15% | 126µM* | u | x
Cc1ccccc1NC1c2ccccc2C(=O)N1Cc1ccco1 (centres undefined) | -11% | x | 10% | -4% | x | 20µM*
C=CCNc1nc(C(F)(F)F)nc2c1nnn2Cc1ccccc1Cl | 1% | x | 0% | -16% | x | 6%
Cn1c(CO)c(-c2ccccc2)c2cc([N+](=O)[O-])ccc21 | 10µM* | 0% | -19% | -10% | 3% | 6%
COc1ccc(-c2cc3c(nn2)-c2ccccc2C3=O)cc1 | 7% | u | u | 10µM* | u | 0%
Cc1ccc(C)c(NC(=O)C2CCCN(c3nc4ccccc4s3)C2)c1 (centres undefined) | x | 12%[46.1 µM] | x | 16% | -22%[46.1 µM] | -3%
Brc1cc2c(cc1CN1CCN(c3ccccc3)CC1)OCCO2 | 3% | u | 5% | -28% | u | -8%
SMILES | HCV inh | Marburg entry inh | RE007 growth inh | FMDV inh | LASV entry inh | Sm TGR inh
CCC(Sc1nnc2c(n1)[nH]c1ccccc12)C(=O)Nc1ccccc1OC (centres undefined) | x | u | x | 19% | 15%[46.1 µM] | -2%
COc1ccc(NC(=S)/N=C(\N)Nc2nc(C)c3ccc(C)cc3n2)cc1 | 11µM* | x | 4% | u | x | 18%
Cc1ncc2c(c1CNC(=O)c1cncs1)CCN(C(=O)c1cc(F)c(F)cc1F)C2 | x | x | x | -4% | x | x
Cc1nn(-c2ccc(N3CCCC3)nn2)c(C)c1CCC(=O)N1CCN(c2ccccc2F)CC1 | x | x | x | -15% | -1%[46.1 µM] | 3%
CC(C)[C@H](NC(=O)OCc1ccccc1)C(=O)OCC(=O)N1CCN(c2ccccc2)CC1 | -12% | 11% | -12% | 0% | u | -3%
CC(N)c1csc(Nc2ccc(S(C)(=O)=O)cc2)n1 (centres undefined) | x | x | 9%[18.4 µM] | -2% | x | x
O=C(NCCCN1CCCC1=O)c1ccc2c(c1)NC(=O)c1ccccc1S2 | 8% | x | 8% | -20% | x | 6%
COc1ccc(C(=O)NC(=S)NC(C)(C)C)cc1Br | u | -4% | -18% | -6% | -5% | -32%
CC(=O)[C@H]1CC[C@H]2[C@@H]3C=CC4=CC(=O)CC[C@@]4(C)[C@@H]3CC[C@]12C | 0.56µM* | x | 15%[18.4 µM] | u | x | -10%
COc1ccc(NC(=O)Cn2cc(C(=O)c3ccccc3)c(=O)c3cc(OC)ccc32)c(OC)c1 | x | 8%[46.1 µM] | x | -5% | 1%[46.1 µM] | 7%
CCOC(=O)C1=C(C)Nc2sc(C(=O)c3ccc(F)cc3)c(N)c2C1c1ccc(C(=O)OC)cc1 (centres undefined) | 7.1µM* | u | 1% | -11% | u | -14%
CCOC(=O)c1ccc(NC(=O)c2c(NCc3cccs3)sc3c2CCCCC3)cc1 | x | x | x | 6% | u | 14µM*
Cc1ccc(C)c(N2CCN(C(=O)C3CCN(c4nc5ccc(C)cc5[nH]4)CC3)CC2)c1 | x | x | x | u | -26%[46.1 µM] | 4%
Cc1ccc(-n2ncc3c(N4CCN(CCO)CC4)ncnc32)cc1Cl | x | x | x | -15% | -2%[46.1 µM] | 7.9µM*
Clc1cccc(Cl)c1/C=C/c1nc2ccccc2[nH]1 | u | u | u | -60% | u | -22%
CCOC(=O)C1(CCOc2ccccc2)CCN(Cc2cccc(OC)c2OC)CC1 | 28µM* | u | -23% | u | u | -1%
Cc1ccc2cc(C#N)c(N3CCCN(C(=S)NCCCN(C)C)CC3)nc2c1 | 10µM* | 7.1µM* | -22% | -15% | u | u
